# Data from PubChem BioAssay (EPA / NIEHS).
# Inconclusive results are not listed. Calls of active or inactive are those of the source. How the source made its calls: active means hit-call score of the fitted dose curve at least 0.9, where 1 is the maximum; inconclusive means response in the unintended direction; inactive means score below 0.9.
# Legend:
# [1] = TOX21_p53_BLA_p2_viability: Viability Assessment in the Tox21 HCT-116 p53 Agonism Beta-lactamase Assay, Phase 2 (AID 2283591);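 further: compound exposure lasted 16 h at 37 °C; actives lower the ATP signal meaning cytotoxicity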
# Summary of the method: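 HCT116 p53-bla cells, 4000/well, dosed after 5 h plating (217-fold dilution of DMSO stocks) and incubated 16 h at 37C. Viability taken as cellular ATP by CellTiter-Glo luminescence after 30 min RT; signal loss marks cytotoxicity.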
# [2] = molecular target: Cellular tumor antigen p53 (Homo sapiens) (UniProt P04637); experiment: TOX21_p53_BLA_p2_ratio: Tox21 HCT-116 p53 Agonism Beta-lactamase Assay, Ratio, Phase 2 (AID 2283592)
# Chain of Cellular tumor antigen p53 (Homo sapiens) (P04637 whole entry, looked up): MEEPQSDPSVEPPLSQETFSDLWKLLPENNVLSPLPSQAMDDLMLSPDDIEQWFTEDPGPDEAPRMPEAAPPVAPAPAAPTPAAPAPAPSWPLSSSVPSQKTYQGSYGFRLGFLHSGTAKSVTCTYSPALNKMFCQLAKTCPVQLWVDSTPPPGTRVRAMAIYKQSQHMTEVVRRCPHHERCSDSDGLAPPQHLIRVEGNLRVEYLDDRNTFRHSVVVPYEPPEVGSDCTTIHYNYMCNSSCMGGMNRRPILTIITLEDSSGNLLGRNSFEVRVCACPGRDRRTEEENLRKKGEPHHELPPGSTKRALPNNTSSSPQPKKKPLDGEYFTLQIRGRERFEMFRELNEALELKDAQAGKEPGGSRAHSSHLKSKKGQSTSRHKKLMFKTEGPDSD
# Summary of the method: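 Human colon HCT116 cells with an inducible p53 beta-lactamase reporter are exposed to test chemicals for 16 h at 37C. Reporter induction is read as the 460/530 nm emission ratio after CCF4-AM loading, normalized to DMSO.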
# [3] = TOX21_p53_BLA_p3_viability: Viability Assessment in the Tox21 HCT-116 p53 Agonism Beta-lactamase Assay, Phase 3 (AID 2283593);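 further: cells exposed to compound for 16 h before reading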
# Summary of the method: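 HCT116 cells, 4000/well, dosed 5 h after plating by pin transfer (217-fold dilution from DMSO stock) and incubated 16 h at 37C, 5% CO2. Viability read as ATP luminescence with CellTiter-Glo after 30 min at room temperature.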
# [4] = molecular target: Cellular tumor antigen p53 (Homo sapiens) (UniProt P04637); experiment: TOX21_p53_BLA_p3_ratio: Tox21 HCT-116 p53 Agonism Beta-lactamase Assay, Ratio, Phase 3 (AID 2283596)
# Summary of the method: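 HCT116 p53-bla cells (4000/well) given compound in DMSO (217-fold dilution) after 5 h, incubated 16 h at 37C. CCF4-AM substrate 2 h at room temperature; 460/530 nm emission ratio, gain fitted against DMSO.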
# [5] = TOX21_p53_BLA_p4_viability: Viability Assessment in the Tox21 HCT-116 p53 Agonism Beta-lactamase Assay, Phase 4 (AID 2283597);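 further: hits lower the luminescence signal meaning cytotoxicity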
# Summary of the method: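 Luminescent ATP readout (CellTiter-Glo, 30 min, room temperature) in the same wells as the p53 bla ratio. HCT116 cells were treated for 16 h at 37C with DMSO-dissolved compounds.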
# [6] = molecular target: Cellular tumor antigen p53 (Homo sapiens) (UniProt P04637); experiment: TOX21_p53_BLA_p5_ratio: Tox21 HCT-116 p53 Agonism Beta-lactamase Assay, Ratio, Phase 5 (AID 2283599)
# Summary of the method: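 HCT-116 p53-bla cells (4000/well) plated 5 h, dosed with compound (217-fold DMSO dilution) for 16 h at 37 C; CCF4-AM substrate 2 h at room temperature. Activity is the 460/530 nm emission ratio (405 nm excitation), fitted in gain-of-signal direction versus DMSO.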
# [7] = TOX21_p53_BLA_p5_viability: Viability Assessment in the Tox21 HCT-116 p53 Agonism Beta-lactamase Assay, Phase 5 (AID 2283600)
# Summary of the method: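 Seeded cells (4000/well) settle 5 h before compound addition. Plates then incubate 16 h at 37C, receive FRET substrate for 2 h, and finally CellTiter-Glo, with luminescence measured after a 30 min room-temperature incubation.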
# [8] = molecular target: Cellular tumor antigen p53 (Homo sapiens) (UniProt P04637); experiment: TOX21_p53_BLA_p4_ratio: Tox21 HCT-116 p53 Agonism Beta-lactamase Assay, Ratio, Phase 4 (AID 2283601)
# Summary of the method: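 HCT-116 p53 beta-lactamase reporter cells (4000/well) preincubated 5 h, then compound (217-fold dilution of DMSO stock) for 16 h at 37C. CCF4-AM substrate added 2 h at room temperature; 460/530 nm emission ratio fitted upward versus DMSO.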
# PGR (gene 5241) [9] = molecular target: PGR (gene 5241) (UniProt P06401); experiment: TOX21_PR_BLA_Followup_Antagonist_ratio: Tox21 HEK293 Progesterone Receptor (PR) Antagonism Beta-lactamase Follow-Up Assay, Ratio (AID 2283934)
# Chain of PGR (gene 5241) (P06401 whole entry, looked up): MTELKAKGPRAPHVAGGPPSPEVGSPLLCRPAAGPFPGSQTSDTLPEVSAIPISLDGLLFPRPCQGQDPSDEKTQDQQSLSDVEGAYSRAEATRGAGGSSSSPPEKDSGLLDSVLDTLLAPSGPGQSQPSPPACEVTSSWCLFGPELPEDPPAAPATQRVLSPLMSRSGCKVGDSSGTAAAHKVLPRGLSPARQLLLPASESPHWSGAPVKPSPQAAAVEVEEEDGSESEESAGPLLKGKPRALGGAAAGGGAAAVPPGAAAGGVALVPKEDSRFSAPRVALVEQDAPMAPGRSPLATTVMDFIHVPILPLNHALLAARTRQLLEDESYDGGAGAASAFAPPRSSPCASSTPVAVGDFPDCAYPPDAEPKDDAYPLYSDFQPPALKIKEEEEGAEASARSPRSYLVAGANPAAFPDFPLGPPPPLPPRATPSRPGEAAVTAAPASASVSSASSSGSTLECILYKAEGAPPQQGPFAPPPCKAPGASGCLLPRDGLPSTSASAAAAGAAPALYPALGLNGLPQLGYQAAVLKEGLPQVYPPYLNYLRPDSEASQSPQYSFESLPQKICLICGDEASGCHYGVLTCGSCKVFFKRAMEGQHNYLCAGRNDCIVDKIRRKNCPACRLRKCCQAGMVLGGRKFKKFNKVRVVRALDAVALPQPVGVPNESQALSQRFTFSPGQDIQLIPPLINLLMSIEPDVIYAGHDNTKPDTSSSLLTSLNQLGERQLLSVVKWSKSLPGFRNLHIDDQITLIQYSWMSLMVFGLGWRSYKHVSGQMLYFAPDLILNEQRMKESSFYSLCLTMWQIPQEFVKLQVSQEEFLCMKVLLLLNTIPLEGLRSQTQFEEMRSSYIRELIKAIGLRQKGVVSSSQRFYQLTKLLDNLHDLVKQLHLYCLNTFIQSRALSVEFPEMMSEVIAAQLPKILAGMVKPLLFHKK
# Summary of the method: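 HEK293T PR-UAS-bla, 2% CS-FBS; 6 hr plating, then cpd + R5020 (1 nM final), 16 hr 37C/5% CO2. B/G FRET substrate 2 h RT. Ratio ch2/ch1 vs DMSO; CellTiter-Glo viability multiplexed, autofluorescence checked.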
# [10] = TOX21_PR_BLA_Followup_Agonist_viability: Viability Assessment in the Tox21 HEK293 Progesterone Receptor (PR) Agonism Beta-lactamase Follow-Up Assay (AID 2283935);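 further: signal loss means lower viability so actives are cytotoxic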
# Summary of the method: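 HEK293T PR-UAS-bla, 3,000 cells/well, 2% CS-FBS; 6 hr pre-incubation; cpd in DMSO, 16 hr 37C; LiveBLAzer 2 hr RT, then CellTiter-Glo 30 min RT, luminescence. Decrease = lost viability.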
# [11] = TOX21_PR_BLA_Followup_Antagonist_viability: Viability Assessment in the Tox21 HEK293 Progesterone Receptor (PR) Antagonism Beta-lactamase Follow-Up Assay (AID 2283936);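 further: hits lower the luminescence signal meaning cytotoxicity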
# Summary of the method: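 PR-UAS-bla HEK293T cells (3,000/well, 2% charcoal-stripped FBS) given compound plus R5020 agonist, 16 h at 37C. CellTiter-Glo added after bla read, 30 min at room temperature; luminescence loss indicates cytotoxicity.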
# PGR (gene 5241) [12] = molecular target: PGR (gene 5241) (UniProt P06401); experiment: TOX21_PR_LUC_Followup_Antagonist: Tox21 HEK293 Progesterone Receptor (PR) Antagonism Luciferase Follow-Up Assay (AID 2283938);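 further: curve fitted upward as signal gain over DMSO baseline despite antagonist label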
# Summary of the method: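 Luciferase reporter in HEK293-PR-A-luc cells: 16 h compound treatment at 37C, ONE-Glo luminescence detection, DMSO as negative control and baseline.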
# [13] = TOX21_PR_LUC_Followup_Antagonist_viability: Viability Assessment in the Tox21 HEK293 Progesterone Receptor (PR) Antagonism Luciferase Follow-Up Assay (AID 2283940)
# Summary of the method: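 Multiplexed viability counter-screen: after 5 days in charcoal-stripped-FBS medium, HEK293-PR-A-luc cells are plated, pinned with DMSO-dissolved compounds for 16 h at 37C, and ATP content is quantified luminescently via CellTiter-Glo.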
# [14] = TOX21_PR_LUC_Followup_Agonist_viability: Viability Assessment in the Tox21 HEK293 Progesterone Receptor (PR) Agonism Luciferase Follow-Up Assay (AID 2283941);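 further: loss of signal means cytotoxicity so actives lower viability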
# Summary of the method: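 Cells were kept 5 days in charcoal-stripped serum medium before plating HEK293-PR-A-luc at 3,000 cells/well. After 5 h they received DMSO-dissolved compound and incubated 16 h at 37C. Viability was taken from CellTiter-Glo ATP luminescence.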
# THRB (gene 7068) [15] = molecular target: THRB (gene 7068) (UniProt P10828); experiment: TOX21_TRB_BLA_Antagonist_Followup_ratio: Tox21 Thyroid Hormone Receptor beta Antagonism Beta-lactamase (BLA) Follow-Up Assay, Ratio (AID 2283958)
# Chain of THRB (gene 7068) (P10828 whole entry, looked up, the tested form may be a part): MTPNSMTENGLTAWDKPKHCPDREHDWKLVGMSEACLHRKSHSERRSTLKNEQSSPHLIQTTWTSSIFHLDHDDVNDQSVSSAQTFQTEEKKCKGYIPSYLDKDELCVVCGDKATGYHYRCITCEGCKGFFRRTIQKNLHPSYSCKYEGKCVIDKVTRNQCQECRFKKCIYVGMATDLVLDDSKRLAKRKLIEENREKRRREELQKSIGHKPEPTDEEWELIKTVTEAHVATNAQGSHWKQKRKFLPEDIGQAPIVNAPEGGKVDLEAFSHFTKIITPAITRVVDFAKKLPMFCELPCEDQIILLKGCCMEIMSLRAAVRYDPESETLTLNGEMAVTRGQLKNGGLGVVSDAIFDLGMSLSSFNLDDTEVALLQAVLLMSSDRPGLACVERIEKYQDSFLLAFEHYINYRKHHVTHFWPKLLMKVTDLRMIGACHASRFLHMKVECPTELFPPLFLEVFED
# Summary of the method: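 HEK293T TRb-bla (GAL4 DBD + hTRβ LBD), 2% cs-FBS phenol red-free DMEM, 5 h attach; cpds 11-pt triplicate, 18 h 37C; CCF4-AM 2 h RT; 460/530 ratio vs DMSO; CellTiter-Glo viability same wells.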
# [16] = TOX21_TRB_BLA_Antagonist_Followup_viability: Viability Assessment in the Tox21 Thyroid Hormone Receptor beta Antagonism Beta-lactamase (BLA) Follow-Up Assay (AID 2283961)
# Summary of the method: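 In the same wells as the reporter read, cell health was gauged by CellTiter-Glo ATP luminescence, with signal loss indicating reduced viability. Cells had been exposed to test compounds for 18 h.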
# THRB (gene 7068) [17] = molecular target: THRB (gene 7068) (UniProt P10828); experiment: TOX21_TRB_COA_Antagonist_Followup_ratio: Tox21 Thyroid Hormone Receptor beta Antagonism through Coactivator Recruitment Follow-Up Assay, Ratio (AID 2283967)
# Summary of the method: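 Cell-free TR-FRET: GST-TRb LBD (5.0 nM) with fluorescein-SRC-2 peptide (200 nM) and Tb anti-GST antibody (2 nM), 0.10% BSA. 520:495 nm emission ratio normalized to DMSO (0%) and T3 (100%).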
# [18] = molecular target: Retinoic acid receptor RXR-alpha (Homo sapiens) (UniProt P19793); experiment: TOX21_TR_RXR_BLA_Antagonist_Followup_ratio: Tox21 Thyroid Hormone Receptor beta Retinoid X Receptor alpha (RXRa) Antagonism Beta-lactamase (BLA) Follow-Up Assay, Ratio (AID 2283972)
# Chain of Retinoic acid receptor RXR-alpha (Homo sapiens) (P19793 whole entry, looked up): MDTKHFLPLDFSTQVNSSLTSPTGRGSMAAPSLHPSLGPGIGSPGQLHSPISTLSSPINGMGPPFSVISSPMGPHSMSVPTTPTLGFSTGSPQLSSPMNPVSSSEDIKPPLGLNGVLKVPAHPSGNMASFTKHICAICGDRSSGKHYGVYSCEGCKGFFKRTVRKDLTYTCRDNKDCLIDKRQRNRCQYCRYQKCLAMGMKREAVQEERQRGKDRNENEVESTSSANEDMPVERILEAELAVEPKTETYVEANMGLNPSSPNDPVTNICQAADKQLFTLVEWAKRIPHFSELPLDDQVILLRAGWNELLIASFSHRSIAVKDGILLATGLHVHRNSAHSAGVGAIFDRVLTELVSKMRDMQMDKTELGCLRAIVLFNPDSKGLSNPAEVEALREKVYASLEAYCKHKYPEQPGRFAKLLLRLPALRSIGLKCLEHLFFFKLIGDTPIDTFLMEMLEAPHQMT
# Summary of the method: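 Compounds were tested in triplicate at 11 concentrations on RXRa-bla HEK293T cells for 16 h. Substrate cleavage ratio, normalized to DMSO, gave the endpoint.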
# [19] = TOX21_TR_RXR_BLA_Antagonist_Followup_viability: Viability Assessment in the Tox21 Thyroid Hormone Receptor beta Retinoid X Receptor alpha (RXRa) Antagonism Beta-lactamase (BLA) Follow-Up Assay (AID 2283979)
# Summary of the method: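 RXRa-bla HEK293T cells (2,500/well, phenol red-free DMEM, 2% charcoal-stripped FBS) were attached 5 h, then exposed to compounds at 11 concentrations in triplicate for 16 h at 37C. Viability measured by CellTiter-Glo ATP luminescence, bidirectional fitting versus DMSO.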
structure (smiles),measurement,setting,value
CC(=O)C(Cl)(Cl)Cl,outcome,[1],inactive
same,AC50,[2],1290 nM (active)
same,outcome,[3],inactive
same,AC50,[4],778 nM (active)
same,outcome,[5],inactive
same,AC50,[6],1520 nM (active)
same,outcome,[7],inactive
same,outcome,[8],inactive
C=CC[C@]1(O)CC[C@H]2[C@@H]3CCC4=CC(=O)CCC4=C3C=C[C@@]21C,outcome,[1],inactive
same,outcome,[2],inactive
same,outcome,[3],inactive
same,outcome,[4],inactive
same,outcome,[5],inactive
same,outcome,[6],inactive
same,outcome,[8],inactive
same,outcome,PGR (gene 5241) [9],inactive
same,outcome,[10],inactive
same,outcome,[11],inactive
same,outcome,PGR (gene 5241) [12],inactive
same,outcome,[13],inactive
same,outcome,[14],inactive
same,outcome,THRB (gene 7068) [15],inactive
same,outcome,[16],inactive
same,outcome,THRB (gene 7068) [17],inactive
same,outcome,[18],inactive
same,outcome,[19],inactive
